HCV inh: HCV inhibition; Huh7.5.1 HCVcc-Cre infection, luciferase reporter, 44 h; Potency, µM (highest dose often 41.8 µM), for inactives: at the top dose activity change, negative = inhibition, hits mostly inhibitors; 340,000 tested, 3.4% active; AID 651820; further: potency means the concentration at half of the fitted maximal effect
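Reporter virus HCVcc-Cre (~0.5 moi) infects cells exposed to compound; seeding density 1,000 cells/well with 4 h settling beforehand. Luminescence, 15 sec read, taken 44 h post-infection following a 15 min RT substrate incubation.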
Pf growth 48h: inhibits P. falciparum growth in the first generation, 48 h. Potency, µM (highest dose often 28.7 µM), for inactives: at the top dose activity change, negative = inhibition, hits mostly inhibitors. AID 504832. P. falciparum luciferase growth in erythrocytes, 48 h. 310,000 tested, 5.9% active; further: potency means the concentration at half of the fitted maximal effect
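Here the parasites carry a stable luciferase gene and grow inside erythrocytes in Albumax-based RPMI medium with compound for one erythrocytic cycle. Activity is scored as loss of luminescent signal.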
HCMV inh: human cytomegalovirus inhibition | HFF cells, HCMV-luciferase reporter, 72 h; hits give low values | activity change, negative = inhibition, % at 57.5 µM | 410,000 tested, 4.5% active; in the data active means activity change below about -60%; inconclusive means no clear call, values can overlap the other calls; inactive means above about -39%
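Cell-based, HFFs, 1000 cells/well, 16 h 37C; cpds in DMSO + HCMV-luc, MOI 1 PFU/cell; 72 h 37C; OneGlo luminescence after 5 min RT; norm. to buffer vs Salinomycin 10uM.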
Pf growth 96h: P. falciparum growth inhibition at 96 hours; Potency, µM (titrated, usually from 28.7 µM), inactives show at the highest dose activity change, negative = inhibition, usual class: inhibitors; 320,000 tested, 6.9% active; P. falciparum luciferase reporter growth, 96 h; further: potency means the concentration at half of the fitted maximal effect
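96 h incubation, 37 C, 5% CO2, of luciferase-reporter P. falciparum-infected RBCs (2% hematocrit, 0.05% parasitemia final) with test compounds; endpoint luminescence.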
Starred values were filed as active, the others as inactive; ? = inconclusive; / = not tested or not shown; ! = repeats disagree; [ ] = another dose, or the depositor's remark. Rows were chosen to be rich in hits. Some 13% of all compounds tested hit in one or more screens of this group. Unless noted, the call rests on the fitted dose curve; in most records, active means well fitted inhibition curve with a large enough effect; inconclusive means small, poorly fitted or top-dose-only effect, or another doubt; inactive means no such curve, though single readings can be large or run the other way. On the % scale 0 is the no-effect control and ±100 the full control effect.

SMILES	HCV inh	Pf growth 48h	HCMV inh	Pf growth 96h
COc1cc(OC)c(C(=O)Nc2cc(Cl)ccc2-n2cncn2)cc1OC	13µM*	5.9µM*	28	5.9µM*
COc1ccc(CNC(=O)c2cnc(N3CCCC3)nc2C)cc1	/	/	-11	/
CN(C(=O)CSc1nc2ccc([N+](=O)[O-])cc2s1)C1CCS(=O)(=O)C1 (configuration not stated)	-6%	?	?	9.3µM*
O=C(Nc1ccc(Cc2ccncc2)cc1)C1CCC(N2C(=O)C3C4C=CC(C4)C3C2=O)CC1 (configuration not stated)	8.9µM*	/	-80*	12µM*
Cc1ccc(S(=O)(=O)c2nc(S(C)(=O)=O)sc2N2CCCCC2C)cc1 (configuration not stated)	5%	?	-75*	?
COc1ccc2sc(N(CCCN(C)C)C(=O)c3ccc(S(=O)(=O)N(C)Cc4ccccc4)cc3)nc2c1	10µM*	?	-36	3%
CCOC(=O)c1c(C)sc(-c2c(-c3ccc4c(c3)OCCO4)[nH]c3c2c(=O)n(C)c(=O)n3C)c1O	/	/	-3	/
CCCCS(=O)(=O)N1C2=NC(C(=O)OC)=C(C(=O)OC)[C@@H]3N(C)c4ccc(OC)cc4[C@]23C[C@H]1C(=O)OC	-12%[8.37 µM]	10µM*	/	?
N#Cc1ccccc1NC(=O)C1SC(=Nc2ccccc2)C(C(=O)Nc2ccc(Cl)cc2)=C1N (configuration not stated)	10µM*	-10%	25	0%
CCN1CCN(c2cc(C(C)(C)C)nc3c(-c4ccccc4)c(C)nn23)CC1	4µM*	/	-75*	-26%
C=C1C(=O)O[C@@H]2C[C@@H](C)[C@@H]3C=CC(=O)[C@@]3(C)[C@@H](O)[C@H]12	1.4µM*	0.83µM*	-100*	1µM*
CC(C)(C)C(=O)Nc1ccccc1C(=O)Nc1cc(Cl)ccc1Cl	-33%	12µM*	-9	4.1µM*
CCN(CC)CCN1CNC(=S)N(c2ccccc2OC)C1	20%	60%	-65*	26%
CCN(CCCNC(=O)c1cc2cc3ccc(OC)cc3nc2s1)c1cccc(C)c1	/	/	-68*	/
CCOC(=O)C1=C(CC)Nc2ccccc2N=C1NC(=O)c1cc(C)on1	-3%	46%	0	32%
CCc1cccc(NC(=O)Cn2c(=O)n(CC3CCC(C(=O)NC)CC3)c(=O)c3sccc32)c1 (configuration not stated)	/	/	-2	/
Cc1nn(CCC(=O)N2CCN(c3ccccc3)CC2)c(C)c1S(=O)(=O)N1CCCC1	/	/	-10	/
Cc1ccc2cc(CN(CCN3CCCC3)C(=O)Nc3ccc(F)cc3)c(=O)[nH]c2c1C	?	13µM*	-23	-11%
Cc1c(C(=O)Nc2ccc(S(=O)(=O)N(C)C3CCN(C)CC3)cc2)oc2c(Cl)cccc12	2µM*	2.9µM*	-35	2.6µM*
Cc1nc(-c2ccc(F)cc2)c(CC(=O)Nc2ccc(C)c(S(=O)(=O)N3CCOCC3)c2)s1	7.9µM*	8.3µM*	/	9.3µM*
O=[N+]([O-])c1ccc(Sc2ccncn2)c([N+](=O)[O-])c1	/	/	-86*	/
Cc1ccc(CSc2nc(=O)c3c(n2C)NC(=O)CC3c2ccc(OC(C)C)cc2)cc1 (configuration not stated)	/	/	6	/
Nc1ccc2c(c1)C(=O)c1ccccc1-2	?	/	39	/
Cc1ccc(CNC(=O)CSc2nc3c(sc4ccccc43)c(=O)n2CCCN2CCCC2)cc1	?	10µM*	-39	25%
Cc1c(CN(C)Cc2cn(C)nc2-c2ccccc2F)[nH]c2ccccc12	-1%	-9%	-22	3.7µM*
SMILES	HCV inh	Pf growth 48h	HCMV inh	Pf growth 96h
COC(=O)N[C@H]1CC=C[C@@H]1Cc1cccc(Oc2ccccc2)c1	/	/	-12	/
CCn1cc2nc(SCc3cccc(C(F)(F)F)c3)n(Cc3ccc(C)cc3)c(=O)c2n1	/	/	-17	/
Cc1nc(SCC(=O)Nc2ccc(F)cc2)c(C#N)c(C)c1CC(=O)c1ccc(Br)cc1	13%	/	-14	?
CCCc1cc(=O)[nH]c(Nc2cc(C)ccc2OC)n1	/	/	16	/
O=C(C[n+]1cc(-c2ccccc2)n2c1CCC2)Nc1nc(-c2ccccc2)cs1	?	?	27	?
CC(=O)N1CCc2cc(Br)cc(S(=O)(=O)NCCc3ccc(Cl)cc3)c21	/	/	3	/
CCOc1ccccc1CNC(=O)c1cc(-c2ccc(C)c(C)c2)nc2ccccc12	/	/	-31	/
COc1ccc(CN(Cc2ccc(OC)cc2)S(=O)(=O)c2ccc(-n3cnnn3)c(C)c2)cc1	?	?	-36	13µM*
CC1CC(C)CN(S(=O)(=O)c2ccc(NC(=O)CN3CCCCCC3)cc2)C1 (configuration not stated)	?	7.4µM*	-20	?
O=C(Nc1cccc(-c2csc(Nc3ccc(Cl)cc3)n2)c1)c1cc([N+](=O)[O-])cc(C(F)(F)F)c1	?	1.7µM*	?	2.1µM*
Cc1ccc(Nc2nnc(-c3ccc(C)c(S(=O)(=O)N4CCOCC4)c3)c3ccccc23)cc1	/	/	5	/
COc1ccc(C)cc1Nc1nc(N)c2cc(OC)c(OC)cc2n1	?	1µM*	-34	2%
CCN(CC)C(=O)c1ccc(-c2nnc(OC)c3ccccc23)cc1	-1%	7%	-66*	0%
CCOc1ccc(NC(=O)CSc2nc3c(c(=O)[nH]2)CCCC3)cc1	/	/	-2	/
Cc1ccc(-n2c(SCC(=O)Nc3cc(S(=O)(=O)N4CCOCC4)ccc3Cl)nc3ccccc3c2=O)cc1	-13%	10µM*	?	2.9µM*
Cn1c(SCC(=O)N2CCCCC2)nnc1-c1ccc(S(=O)(=O)N2CCOCC2)cc1	-16%	-1%	-15	13µM*
COc1ccc(-n2ncc(C(=O)Nc3ccc4c(c3)OCO4)c2C2CCN(C(=O)OC(C)(C)C)CC2)cc1	/	/	0	/
COc1ccccc1-c1noc(-c2ccco2)n1	2%	77%	0	/
CC1CN(C(=O)CCC(=O)N2CCN(c3ccccn3)CC2)c2ccccc2O1 (configuration not stated)	11%	16%	16	-5%
COC(=O)C1=C(C)N(c2cc(C)cc(C)c2)/C(=C/c2ccc(O)cc2)C1=O	?	?	-96*	4%
COc1cccc(CNc2nccn(-c3cc(C)cc(C)c3)c2=O)c1	/	/	4	/
Cc1ccc(Cn2c(=N)n(CC(=O)c3ccc([N+](=O)[O-])cc3)c3ccccc32)cc1	?	?	-92*	?
CCOC(=O)C1CCCN(S(=O)(=O)c2cc(-c3onc(C)c3C)ccc2OC)C1 (configuration not stated)	/	/	-7	/
CCOc1cc(-c2nnc(SCC(=O)Nc3ccc(F)c(F)c3)nc2-c2ccc(OC)c(OCC)c2)ccc1OC	/	/	8	/
Cc1cc(N2CCN(C)CC2)nc2ccc(NC(=S)N3CCN(c4ccc(Cl)cc4)CC3)cc12	?	13µM*	?	82%
CCOC(=O)c1ccc(NC(=O)c2ccc3c(c2)NC(=O)c2ccccc2S3)cc1	/	/	15	/
COc1ccc(Cc2nnc(NC(=O)c3ccc(OC)c(OC)c3)s2)cc1OC	-18%	-10%	-2	21%
CCO[C@H]1OC(C(=O)N2CCN(Cc3ccc4c(c3)OCO4)CC2)=C[C@@H](C2CC2)[C@@H]1CCCO	-23%	?	-26	7.4µM*
COc1ccc(NC(=O)c2cc(S(=O)(=O)N(C)C)ccc2N2CCCC2)cc1Cl	3%	0%	-4	-15%
